Inconclusive results are not listed. Activity calls are given as the source filed them. Unless noted, calls come from the whole dose curve; as a rule, active = well fitted curve in either direction with a large enough effect (not every such curve was filed as active); inconclusive = small, poorly fitted or top-dose-only effect, or another doubt; inactive = flat fitted curve, though single readings scatter.
Experiments:
[1] = AP1 Signaling Pathway (AID 357); details: ME-180 AP-1-bla reporter, EGF-induced, beta-lactamase ratio, 5 h; at 17.2 µM (top of the series) unless noted;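 note: ME-180 reporter cells stimulated with EGF at its EC50 level; % is set by controls: 0 for no effect and ±100 for the full control effect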
Summary of the method: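 Titration-series screen for positive or negative modulators of EC50 EGF-induced signaling in ME-180 cells carrying an AP-1-driven beta-lactamase reporter. After 5 hours at 37 degrees Celsius, CCF4 460nm/530nm emission ratio gave %Activity; AC50 values derived.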

[2] = NFAT Signaling Pathway (AID 444); details: Jurkat NFAT-bla M1, carbachol, beta-lactamase ratio, 5 h; at 17.2 µM (top of the series) unless noted;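 note: carbachol stimulus at about its EC50 of 1 µM final; % is set by controls: 0 for no effect and ±100 for the full control effect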
Summary of the method: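 Jurkat cells with NFAT-driven β-lactamase reporter and co-expressed M1 receptor, stimulated with carbachol (final 1 uM, ~EC50), compound titration, 5 h at 37 °C. CCF4 loaded 1 h at RT; 460/530 nm ratio gave %activity and AC50.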

[3] = Stat Signaling Pathway (AID 446); details: ME-180 (cervical carcinoma) SIE beta-lactamase reporter, IL-6 stimulated, 5 h; at 17.2 µM (top of the series) unless noted;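 note: ME-180 cervical cancer cells given 40 pM IL-6 alongside compound; SIE-controlled beta-lactamase reporter measured as 460/530 nm FRET emission ratio; % is set by controls: 0 for no effect and ±100 for the full control effect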
Summary of the method: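 Overnight-plated ME-180 cells bearing a STAT Inducible Element beta-lactamase reporter; 5 h co-exposure to compound and 40 pM IL-6; values normalized to 300 pM IL-6 and 125 nM JAK inhibitor controls.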

[4] = molecular target: Glucocorticoid receptor (Homo sapiens) (UniProt P04150); experiment: GR-GFP Redistribution (AID 450;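 active = compounds whose dose series gives a full or clear partial fitted curve of increased nuclear translocation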; note: potency is the fitted concentration of half-maximal effect)
Glucocorticoid receptor (Homo sapiens), sequence (P04150 whole entry, looked up): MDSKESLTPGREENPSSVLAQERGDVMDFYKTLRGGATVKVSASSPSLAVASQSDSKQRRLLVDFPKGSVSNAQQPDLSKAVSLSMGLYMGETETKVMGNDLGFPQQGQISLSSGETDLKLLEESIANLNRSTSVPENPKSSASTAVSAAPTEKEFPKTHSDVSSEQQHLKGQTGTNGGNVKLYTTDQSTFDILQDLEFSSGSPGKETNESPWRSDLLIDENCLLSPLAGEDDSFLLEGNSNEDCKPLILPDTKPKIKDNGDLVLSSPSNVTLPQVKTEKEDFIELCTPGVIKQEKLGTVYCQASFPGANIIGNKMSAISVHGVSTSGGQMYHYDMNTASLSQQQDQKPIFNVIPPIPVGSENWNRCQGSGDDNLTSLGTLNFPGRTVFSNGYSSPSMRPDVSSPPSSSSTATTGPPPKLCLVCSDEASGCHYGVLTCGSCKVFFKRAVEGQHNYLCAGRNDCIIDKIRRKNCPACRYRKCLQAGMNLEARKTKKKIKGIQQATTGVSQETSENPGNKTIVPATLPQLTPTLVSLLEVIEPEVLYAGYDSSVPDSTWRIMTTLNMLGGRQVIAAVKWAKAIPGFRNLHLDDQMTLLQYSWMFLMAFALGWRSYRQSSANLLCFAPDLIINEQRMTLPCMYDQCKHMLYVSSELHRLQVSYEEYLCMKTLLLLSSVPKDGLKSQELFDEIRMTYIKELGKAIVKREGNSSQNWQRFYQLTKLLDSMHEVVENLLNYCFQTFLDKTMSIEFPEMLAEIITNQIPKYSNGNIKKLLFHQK

O=C(Nc1ccc2c(c1)OCO2)c1cncc(Br)c1
inactive: activity change, negative = inhibition [1] -12.1% | activity change, negative = inhibition [2] -3.16% | activity, negative = inhibition [3] -14.9% | Potency [4] > 20.6 µM

CCOC(=O)c1c(C)[nH]c(/C(C)=N/O)c1C
inactive: activity change, negative = inhibition [1] -4.81% | activity change, negative = inhibition [2] 3.09% | activity, negative = inhibition [3] -8.45% | Potency [4] > 20.6 µM

NC(=O)C(c1ccccc1)C1CCCC1 (centres undefined)
inactive: activity change, negative = inhibition [1] -5.55% | activity change, negative = inhibition [2] 1.68% | activity, negative = inhibition [3] 15.2% | Potency [4] > 20.6 µM

O=C1C(=O)N(CCCn2ccnc2)C(c2ccccn2)/C1=C(/O)c1ccccc1 (centres undefined)
inactive: activity change, negative = inhibition [1] 15.8% | activity change, negative = inhibition [2] 6.66% | activity, negative = inhibition [3] -2.92% | Potency [4] > 20.6 µM

CCOC(=O)c1c(C)n(C)c2ccc(OC)c(NC(=O)CN3CCN(Cc4ccccc4)CC3)c12
inactive: activity change, negative = inhibition [1] -11% | activity change, negative = inhibition [2] -8.48% | activity, negative = inhibition [3] -7.51% | Potency [4] > 20.6 µM

CCOC(=O)c1n[nH]c2ccccc12
inactive: activity change, negative = inhibition [1] 7.22% | activity change, negative = inhibition [2] 0.11% | activity, negative = inhibition [3] -6.98% | Potency [4] > 20.6 µM

C=CCOc1nc2c(c(=O)n(Cc3ccc(Cl)cc3)c(=O)n2C)n1C
inactive: activity change, negative = inhibition [1] -10.1% | activity change, negative = inhibition [2] 4.79% | activity, negative = inhibition [3] 9.68% | Potency [4] > 20.6 µM

COCCCn1c2nc3ccccc3nc2c2c(=O)n(-c3ccccc3OC)c(C)nc21
inactive: activity change, negative = inhibition [1] -7.38% | activity change, negative = inhibition [2] -8.29% | activity, negative = inhibition [3] 5.28% | Potency [4] > 20.6 µM

COCCOC(=O)C1=C(C)OC(N)=C(C#N)C1c1ccco1 (centres undefined)
inactive: activity change, negative = inhibition [1] 0.22% | activity change, negative = inhibition [2] -14.6% | activity, negative = inhibition [3] -4.05% | Potency [4] > 20.6 µM

COc1ccc(C2CC(c3ccccc3)Nc3nc(N)nn32)cc1 (centres undefined)
inactive: activity change, negative = inhibition [1] 9.32% | activity change, negative = inhibition [2] -6.69% | activity, negative = inhibition [3] 1.39% | Potency [4] > 20.6 µM

CCCC(=O)N1CCc2[nH]c3ccccc3c2C1
inactive: activity change, negative = inhibition [1] -13% | activity change, negative = inhibition [2] 13.8% | activity, negative = inhibition [3] -6.04% | Potency [4] > 20.6 µM

CC(Sc1nc(N2CCCCC2)c2c(c1C#N)CCCC2)C(=O)O (centres undefined)
inactive: activity change, negative = inhibition [1] -9.35% | activity change, negative = inhibition [2] -2.56% | activity, negative = inhibition [3] -20.5% | Potency [4] > 20.6 µM

CN(C)CCCN(CCCNC(=O)/C=N/O)Cc1ccccc1
inactive: activity change, negative = inhibition [1] -5.3% | activity change, negative = inhibition [2] -11.6% | activity, negative = inhibition [3] 17.4% | Potency [4] > 20.6 µM

COC(=O)c1c(C)noc1-c1cc(C)on1
inactive: activity change, negative = inhibition [1] 10.7% | activity change, negative = inhibition [2] 10.8% | activity, negative = inhibition [3] 8.94% | Potency [4] > 20.6 µM

N#CC12CCCCC1CC1CCCCC1(C#N)N2Cc1ccccn1 (centres undefined)
inactive: activity change, negative = inhibition [1] 3.99% | activity change, negative = inhibition [2] -14.8% | activity, negative = inhibition [3] 19.1% | Potency [4] > 20.6 µM

CC(=O)Oc1ccccc1C1OCCN1C(C)=O (centres undefined)
inactive: activity change, negative = inhibition [1] 14.2% | activity change, negative = inhibition [2] -10.3% | activity, negative = inhibition [3] 17% | Potency [4] > 20.6 µM

CCCCn1c(C)cc2cc(O)ccc21
inactive: activity change, negative = inhibition [1] -15.1% | activity change, negative = inhibition [2] -5.83% | activity, negative = inhibition [3] -8.99% | Potency [4] > 20.6 µM

Cn1c(=O)c2c(nc(Br)n2Cc2ccc3ccccc3c2)n(C)c1=O
inactive: activity change, negative = inhibition [1] -1.43% | activity change, negative = inhibition [2] -13.6% | activity, negative = inhibition [3] -5.3% | Potency [4] > 20.6 µM

COc1ccc[nH]c1=O
inactive: activity change, negative = inhibition [1] 14.3% | activity change, negative = inhibition [2] -4.63% | activity, negative = inhibition [3] 3.09% | Potency [4] > 20.6 µM

CSC1=C(C#N)C(C)CC(=O)N1 (centres undefined)
inactive: activity change, negative = inhibition [1] 3.08% | activity change, negative = inhibition [2] -0.632% | activity, negative = inhibition [3] 3.87% | Potency [4] > 20.6 µM

Cc1cc(=O)oc2c(CN3CCN(C)CC3)c(O)c(Cl)cc12
inactive: activity change, negative = inhibition [1] 16.9% | activity change, negative = inhibition [2] 25% | activity, negative = inhibition [3] 9.62% | Potency [4] > 20.6 µM

O=C1c2ccccc2S(=O)(=O)N1CC(O)COc1ccc(Cl)cc1 (centres undefined)
inactive: activity change, negative = inhibition [1] -4.25% | activity change, negative = inhibition [2] -2.04% | activity, negative = inhibition [3] -1.8% | Potency [4] > 20.6 µM

O=C(C1=C(O)C(=O)N(CCCN2CCOCC2)C1c1ccccn1)c1cc2ccccc2o1 (centres undefined)
inactive: activity change, negative = inhibition [1] 0.283% | activity change, negative = inhibition [2] 1.99% | activity, negative = inhibition [3] -5.61% | Potency [4] > 20.6 µM

CC1(C2(O)CC(c3ccccc3)ON2)CCCCC1 (centres undefined)
inactive: activity change, negative = inhibition [1] 11.4% | activity change, negative = inhibition [2] -10.5% | activity, negative = inhibition [3] -1.99% | Potency [4] > 20.6 µM

CC(C)(C)c1ccc(O)c(N)c1
inactive: activity change, negative = inhibition [1] 3.38% | activity change, negative = inhibition [2] -5.9% | activity, negative = inhibition [3] 8.3% | Potency [4] > 20.6 µM

O=S(=O)(O)c1nc2ccccc2n1Cc1ccc(Cl)cc1Cl
inactive: activity change, negative = inhibition [1] 18.6% | activity change, negative = inhibition [2] 7.47% | activity, negative = inhibition [3] -9% | Potency [4] > 20.6 µM

N#CCCn1cnc2c(=S)nc[nH]c21
inactive: activity change, negative = inhibition [1] 16.8% | activity change, negative = inhibition [2] 11.2% | activity, negative = inhibition [3] 11.6% | Potency [4] > 20.6 µM

Cc1ccc(N2C(=O)[C@@H]3[C@H](C2=O)C2CCCN2[C@@H]3C(=O)c2ccccc2)cc1 (some centres undefined)
inactive: activity change, negative = inhibition [1] -15.8% | activity change, negative = inhibition [2] 9.36% | activity, negative = inhibition [3] -3.84% | Potency [4] > 20.6 µM

N#CC1=C(N)OC2=C(C(=O)CCC2)C1CCc1ccccc1 (centres undefined)
inactive: activity change, negative = inhibition [1] -2.2% | activity change, negative = inhibition [2] -13.6% | activity, negative = inhibition [3] 8.87% | Potency [4] > 20.6 µM

O=c1[nH]cnc2cc(-c3ccccc3)sc12
inactive: activity change, negative = inhibition [1] -9.08% | activity change, negative = inhibition [2] 3.27% | activity, negative = inhibition [3] 9.54% | Potency [4] > 20.6 µM

CC(=O)[C@@]1(O)CC[C@H]2[C@@H]3CCC4=CC(=O)CC[C@]4(C)[C@H]3[C@@H](O)C[C@@]21C
active: Potency [4] 0.0133 µM
inactive: activity change, negative = inhibition [1] 3.13% | activity change, negative = inhibition [2] -20.8% | activity, negative = inhibition [3] 4.29%

CCCCC(=O)Nc1c(O)c2ccccc2[nH]c1=O
inactive: activity change, negative = inhibition [1] 4% | activity change, negative = inhibition [2] -5.18% | activity, negative = inhibition [3] 1.28% | Potency [4] > 20.6 µM

Brc1ccc2c(c1)CNc1c(ncnc1N1CCOCC1)O2
inactive: activity change, negative = inhibition [1] -1.29% | activity change, negative = inhibition [2] -6.94% | activity, negative = inhibition [3] -3.65% | Potency [4] > 20.6 µM

Cn1nnnc1SCC(=O)NCC(=O)c1ccccc1
inactive: activity change, negative = inhibition [1] -2.72% | activity change, negative = inhibition [2] 2.64% | activity, negative = inhibition [3] 0.0289% | Potency [4] > 20.6 µM

C/C(=N\O)C(=O)NCCCNCCCN(C)C
inactive: activity change, negative = inhibition [1] 2.66% | activity change, negative = inhibition [2] -0.0528% | activity, negative = inhibition [3] 14.2% | Potency [4] > 20.6 µM

CC1(C)Cc2c(sc3ncn4nc(-c5ccco5)nc4c23)CO1
inactive: activity change, negative = inhibition [1] -5.24% | activity change, negative = inhibition [2] 8.04% | activity, negative = inhibition [3] -2.67% | Potency [4] > 20.6 µM

Cn1c(=O)c2c(nc(NCc3ccc4c(c3)OCO4)n2Cc2ccc(F)cc2)n(C)c1=O
inactive: activity change, negative = inhibition [1] -26% | activity change, negative = inhibition [2] -10.4% | activity, negative = inhibition [3] -22% | Potency [4] > 20.6 µM

Cn1ncc(N=Cc2c(O)ccc3ccccc23)c1C(=O)N1CCOCC1
inactive: activity change, negative = inhibition [1] 1.1% | activity change, negative = inhibition [2] -28.4% | activity, negative = inhibition [3] -16.5% | Potency [4] > 20.6 µM

Cc1ccc(/C=c2\sc3n(c2=O)CN(c2ccc(Br)cc2)CN=3)o1
inactive: activity change, negative = inhibition [1] 25.9% | activity change, negative = inhibition [2] -11.3% | activity, negative = inhibition [3] 0.614% | Potency [4] > 20.6 µM

Cn1c(OCc2ccc3c(c2)OCO3)nc2c1c(=O)n(Cc1cccc(Cl)c1)c(=O)n2C
inactive: activity change, negative = inhibition [1] -15.5% | activity change, negative = inhibition [2] 1.55% | activity, negative = inhibition [3] -6.64% | Potency [4] > 20.6 µM

O/N=C/c1ccc(OCC(O)COc2ccc(/C=N/O)cc2)cc1
inactive: activity change, negative = inhibition [1] -15.3% | activity change, negative = inhibition [2] -1.17% | activity, negative = inhibition [3] 4.46% | Potency [4] > 20.6 µM

Reference: PubChem BioAssay (NCATS)
